The text below walks through data of PubChem BioAssay AID641 (Vanderbilt High Throughput Screening Facility, 2007).

The whole screen tested about 58,000 compounds, of which about 3,400 (5.9%) were called active.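 How the source made its calls: active means luminescence count or its row- and column-corrected plate score outside the 99.7% band of the plate's sample wells, on either side; inactive means the rest.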 Many of the other results were omitted from the sample, so actives are more common in it than they were. Where a SMILES comes first, the peptide text is derived from it. The star is where a group is joined. Bz = O=C(c1ccccc1)*

The target of the assay is D(1A) dopamine receptor (Homo sapiens) (UniProt P21728). Briefly: D1 CRE-luciferase signal change, two-sided – cell-based, HEK293 D1, dopamine EC30, D1 allosteric modulator project, primary screen (AID 641). The settings on record: dopamine EC30 potentiation, at 10 µM, actives deviate in either direction.
Sequence of D(1A) dopamine receptor (Homo sapiens) (P21728 whole entry, looked up): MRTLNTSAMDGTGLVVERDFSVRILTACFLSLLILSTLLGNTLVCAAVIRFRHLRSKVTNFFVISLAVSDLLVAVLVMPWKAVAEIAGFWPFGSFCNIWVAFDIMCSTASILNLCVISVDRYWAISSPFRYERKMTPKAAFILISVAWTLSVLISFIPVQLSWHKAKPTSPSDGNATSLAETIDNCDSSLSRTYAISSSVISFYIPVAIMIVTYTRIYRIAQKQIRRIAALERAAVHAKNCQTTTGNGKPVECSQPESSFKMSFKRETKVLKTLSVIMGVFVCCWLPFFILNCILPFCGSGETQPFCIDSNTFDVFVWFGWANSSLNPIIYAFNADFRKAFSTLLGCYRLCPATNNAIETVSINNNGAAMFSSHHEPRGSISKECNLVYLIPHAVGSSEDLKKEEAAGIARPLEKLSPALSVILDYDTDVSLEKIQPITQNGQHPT
As for `COc1ccc(-c2nnco2)cc1OC`, the B-score was 9.98 (active).
For the compound `CCOC(=O)c1c(NC(=O)CSc2nnc(Cc3csc(N)n3)n2C)sc(C)c1C`, the B-score was 4.94 (active).
The value for `c1nc(COc2nsnc2N2CCOCC2)cs1` was 1.59 (inactive); that for `CN(C)/C=C1/C(=O)Nc2ccccc21` was 0.196 (inactive); that for `CCN(CC)CCN1C(=O)C(=O)/C(=C(/O)c2ccccc2)C1c1ccccc1F` (stereo unspecified) was 0.045 (inactive).
As to `CC(C)(C)NC(=O)C(c1ccncc1)N(C(=O)CNC(=O)c1ccco1)c1ccc2c(c1)OCO2` (stereo unspecified), the B-score is 1.5 (inactive).
In the case of `Cc1ccc(-c2nc(COC(=O)c3c(C)noc3C)cs2)cc1`, the B-score was -0.259 (inactive).
As for `O=C1CC(N2CCN(C(c3ccccc3)c3ccccc3)CC2)C(=O)N1` (stereo unspecified), the B-score is -0.246 (inactive).
As for `Cc1ccc(C(c2sc3nc(C)nn3c2O)N2CCN(c3ccccc3)CC2)cc1` (stereo unspecified), the B-score was -3.44 (active).
Consider `COc1ccc(-n2ncc3c(N4CCCc5ccccc54)ncnc32)cc1`, for which the B-score is 0.526 (inactive).
For the compound `O=C(NCCCNCc1ccccc1)c1ccc(/C=N/O)nc1`, the B-score was -0.581 (inactive).
Regarding `NC(=O)c1ccsc1NC(=O)c1ccco1`, the B-score was 0.317 (inactive).
The figure for `O=C(Nc1ccc2c(c1)OCCO2)c1ccncc1` is -1.34 (inactive).
In the case of `CCc1nc(C)cn1S(=O)(=O)c1cc(OC)c(C)cc1C`, the B-score is -0.851 (inactive).
The figure for `Cc1ccc(N2C(=O)c3oc4ccccc4c(=O)c3C2c2cccnc2)nc1` (stereo unspecified) is 0.194 (inactive); for `O=C(CCSc1ccccc1)NCCSc1ccccn1` it is 0.117 (inactive).
For the compound `CCCc1nc(SCC(=O)Nc2ccccc2OC)c2c(=O)n(C)c(=O)n(C)c2n1`, the B-score is 1.18 (inactive).
The figure for `COc1ccc(CCNc2ncnc3nc[nH]c23)cc1OC` is 12.7 (active); for `c1nnc2c3c4c(sc3ncn12)CCC4` it is 0.277 (inactive); for `O=C1CCCN1CCCNc1ncnc2c1[nH]c1ccccc12` it is -0.02 (inactive).
Take `O=C(NC(Cc1ccccc1)C(=O)N1CCCC1C(=O)O)c1ccccc1` (stereo not drawn) (Bz-Phe-Pro-OH; configuration not given here): the B-score is 0.682 (inactive).
The figure for `CC(CNC(=O)c1ccc(Br)o1)NC(=O)c1ccc(Br)o1` (stereo unspecified) is -0.012 (inactive); for `CC(C)(C)NC(=O)c1cc(NC(=O)c2ccco2)cc(NC(=O)c2ccco2)c1` it is -0.752 (inactive).
Regarding `O=C(Oc1ccc(-c2nc(-c3ccccn3)no2)cc1)c1ccccc1`, the B-score is -2.61 (active).
As for `CCOC(=O)c1ccccc1NC(=O)CC1Nc2ccccc2NC1=O` (stereo unspecified), the B-score is -0.897 (inactive).
As to `CN(C)CCCNc1c2c(c(C#N)c3nc4ccccc4n13)CCC2`, the B-score was 0.142 (inactive).
In the case of `CCOc1ccc(OCC)c(NC(=O)C(NS(=O)(=O)c2ccc3c(c2)oc(=O)n3C)C(C)C)c1` (stereo unspecified), the B-score was -0.175 (inactive).
As for `O=C(Nc1nc(-c2ccncc2)cs1)C1COc2ccccc2O1` (stereo unspecified), the B-score was 1.39 (inactive).
With `Cc1ccc(S(=O)(=O)C2(S(=O)(=O)c3ccc(C)cc3)CCCC2)cc1`, the B-score is 0.0184 (inactive).
As for `Cc1ccccc1CSCC(=O)NC(=O)NC(C)(C)C`, the B-score is 0.485 (inactive).
For the compound `CCNc1nc(SCCOc2ccccc2)nc(N(C)C)n1`, the B-score is 1.16 (inactive).
Regarding `CCOc1cc(N2CCOCC2)c(OCC)cc1NC(=O)COc1cccc2cccnc12`, the B-score is -6.32 (active).
In the case of `Cc1nc2ccccc2c2oc(C(=O)NCC3CCCO3)cc12` (stereo unspecified), the B-score is 1.81 (inactive).
`COC(=O)[C@H](C(C)C)n1c(C)c(C(C)=O)c(C(C)=O)c1C`: the B-score is 4.12 (active).
For `CCC(=O)NC(=Nc1nc2ccccc2s1)NC(=O)CC`, the B-score is 11.5 (active).
The figure for `COc1ccc(-c2cc(C(F)(F)F)nc(SCCC(=O)NCc3ccco3)n2)cc1` is 0.0331 (inactive); for `CCCOC(=O)CC1C(=O)NCCN1Cc1ccc(F)cc1` (stereo unspecified) it is -0.0757 (inactive).
The value for `CC1CCCN(C(=O)c2ccc3c(c2)C(=O)N(CCC2=CCCCC2)C3=O)C1` (stereo unspecified) was -0.192 (inactive); that for `OC(COc1ccccc1)Cn1cc(Br)cn1` (stereo unspecified) was -0.000319 (inactive); that for `Cc1cc(Nc2ccc(Br)cc2F)n2ncnc2n1` was -0.165 (inactive).
On to `CC(C)(C)Oc1ncc(Br)c(OC(C)(C)C)n1`, for which the B-score was 0.0357 (inactive).
Take `CC(=O)NCC(=O)N(C)C(C(=O)Nc1ccc2c(c1)OCCO2)c1ccccc1` (stereo unspecified): the B-score is 1.86 (inactive).
Take `C=CCn1c(N)c(S(=O)(=O)c2cccs2)c2nc3ccccc3nc21`: the B-score is -0.811 (inactive).
As to `O=C(O)CCCC(=O)Nc1ccccc1-n1ccnc1`, the B-score is -0.0259 (inactive).
The figure for `CCOc1cccc(-n2nnnc2-c2ccc(OC)cc2)c1` is 4.33 (active); for `COc1ccc(-c2nnn(CC(=O)N(CCO)C(C(=O)NC3CCCC3)c3ccc(F)cc3)n2)cc1` (stereo unspecified) it is -0.256 (inactive).
On to `O=C(CSc1nc(-c2ccco2)cc(C(F)(F)F)n1)N1CCc2ccccc2C1`, for which the B-score is 0.312 (inactive).
As for `COc1ccc(-c2nnn(Cc3nc(N)nc(N4CCCCC4)n3)n2)cc1`, the B-score was 5 (active).
The figure for `N#Cc1ccc(COC(=O)Cn2nnc(-c3ccccc3)n2)cc1` is 0.71 (inactive).
For the compound `CC1(C)CC(=O)NC=C(c2ccccc2)C1`, the B-score is -0.105 (inactive).
For `CC1Cc2ccccc2N1C(=O)Cn1cnc2ccccc2c1=O` (stereo unspecified), the B-score was -0.115 (inactive).
Take `CC(=O)Nc1ccc(N2CCOCC2)c(C(=O)Nc2cccc(C)c2)c1`: the B-score was -0.395 (inactive).
With `Cc1ccc2c(c1)N(CC(=O)N1CCCc3ccccc31)C(=O)C(C)O2` (stereo unspecified), the B-score is 1.2 (inactive).
The value for `CCCn1c(C(O)c2ccc(OCC)cc2)nc2ccccc21` (stereo unspecified) was -0.886 (inactive); that for `COc1ccc(N2CCN(CCNC(=O)CCN3C(=O)COc4ccccc43)CC2)cc1` was -0.0397 (inactive); that for `COC(=O)Nc1ncc(CN2C(=O)c3ccccc3C2=O)s1` was 3.19 (active).
As for `CCOc1cccc(C(=O)Nc2cccnc2)c1`, the B-score is 0.108 (inactive).
As to `Clc1ccc(Cn2ncc3c(NCc4cccnc4)ncnc32)cc1`, the B-score is -2.9 (active).
Regarding `CCNC(=O)CCc1nc(-c2ccc(C(C)(C)C)cc2)no1`, the B-score is -0.735 (inactive).
As to `N#Cc1nc(-c2ccc(OCc3ccccc3)cc2)oc1NCCCN1CCOCC1`, the B-score was -0.727 (inactive).
`COC(CCN(C)C)(c1ccccc1)c1ccccc1`: the B-score is -0.765 (inactive).
